Shown are actives, neighbours in structure and some others; about 1.9% of the full set was active somewhere.
IL2 activator: IL-2 activation; activation, % (series mostly up to about 46 µM); AID 652025; 360,000 tested, 0.065% active; IL-2 activation reporter assay, cell-based qHTS; stimulated with anti-CD3/CD4/CD28 beads; in transgenic mouse T cells; in the data active = activation above about 50%; inconclusive = mostly about 30% to 49%
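EGFP and DsRed fluorescence is measured by plate cytometry in unstimulated transgenic mouse T cells exposed to compound for 60 minutes, then stimulated 18 hours at 37 degrees C with anti-CD3/anti-CD4 beads plus anti-CD28.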
BRCA1 expr up: activators of BRCA1 expression; MCF7-BRCA1-FFLuc reporter, luminescence, 48 h; response scale: scaled: vehicle 0%, 10 µM genistein 100%; Potency, µM (titrated, usually from 46.1 µM), usual class: activators; 380,000 tested, 1.1% active; also: nearly all actives have a fitted effect of over 80% in size
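Activators of BRCA1 expression were detected as increased firefly luciferase luminescence in engineered MCF7 cells after 48 h compound incubation. Signals were scaled to genistein 10 microM as full activation.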
RXFP1 antag: RXFP1 (human) relaxin receptor antagonism. activity change, negative = inhibition, % at 57.5 µM. 350,000 tested, 0.59% active. HEK293-RXFP1, relaxin-stimulated cAMP HTRF, 30 min; active compounds read low. Q9HBX9;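 active = activity change of -60% or lower, but not beyond a set lower limit; inconclusive = change between -60% and -40%, or beyond the set limit; inactive = change above -40%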
Target sequence (Q9HBX9 whole entry, looked up): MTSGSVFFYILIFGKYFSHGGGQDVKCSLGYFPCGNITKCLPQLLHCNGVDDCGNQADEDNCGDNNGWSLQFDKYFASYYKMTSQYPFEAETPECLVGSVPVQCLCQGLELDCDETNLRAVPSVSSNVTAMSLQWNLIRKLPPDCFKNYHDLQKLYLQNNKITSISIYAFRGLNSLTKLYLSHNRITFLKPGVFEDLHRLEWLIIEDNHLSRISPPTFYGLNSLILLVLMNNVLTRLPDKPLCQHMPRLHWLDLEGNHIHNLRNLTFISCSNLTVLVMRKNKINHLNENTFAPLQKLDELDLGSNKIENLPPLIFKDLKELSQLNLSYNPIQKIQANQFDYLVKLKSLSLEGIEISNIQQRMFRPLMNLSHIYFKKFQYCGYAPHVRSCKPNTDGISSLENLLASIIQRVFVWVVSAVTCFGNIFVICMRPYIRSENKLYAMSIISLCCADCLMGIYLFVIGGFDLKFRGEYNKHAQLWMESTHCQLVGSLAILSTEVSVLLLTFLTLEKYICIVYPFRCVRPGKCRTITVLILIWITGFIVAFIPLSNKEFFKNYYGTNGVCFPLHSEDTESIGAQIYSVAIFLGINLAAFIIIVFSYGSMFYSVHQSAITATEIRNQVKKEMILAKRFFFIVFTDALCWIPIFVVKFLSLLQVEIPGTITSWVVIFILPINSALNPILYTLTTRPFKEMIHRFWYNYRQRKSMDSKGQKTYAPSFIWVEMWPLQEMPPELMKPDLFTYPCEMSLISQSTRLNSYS
NPSR antag: antagonists of human neuropeptide S receptor cAMP signaling | CHO-NPSR cells, cAMP TR-FRET, antagonist mode | Potency, µM (titrated, usually from 38.3 µM), usual class: inhibitors | 220,000 tested, 1% active | AID 1461; also: nearly all actives have a fitted effect of over 50% in size
Giardia killer: Giardia lamblia killing; activity change, % at 7.66 µM, hits read low; 340,000 tested, 0.15% active; Giardia lamblia trophozoite viability; AID 540267; in the data active = activity change below about -80%; inconclusive = between about -30% and that limit;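 also: parasites exposed to compound for two days anaerobically before the ATP read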
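Media and compound were dispensed first, then trophozoites at 100 cells/well; plates sat 48 hrs at 37 deg C without oxygen before ATP luminescence reagent was added and read after 15-30 min at room temperature.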
RXFP1 agonist: activates the human relaxin receptor RXFP1. Q9HBX9. HEK293T-RXFP1 cAMP TR-FRET, 30 min; response scale: percent of porcine relaxin response, buffer zero. Potency, µM (highest dose often 57.5 µM), usual class: activators. AID 2676. 370,000 tested, 0.3% active; also: nearly all actives have a fitted effect of over 60% in size
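HEK293 cells stably expressing RXFP1, treated 30 min at 37C with compounds plus PDE4 inhibitor Ro 20174; cAMP measured by HTRF TR-FRET. Normalized to buffer and 29 nM porcine relaxin; EC50 by Hill fit.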
Hits are given with their value; - = inactive; ? = inconclusive; . = no result shown; ! = repeats disagree; [ ] = remark or other dose. Unless noted, calls follow the shape of the dose curve; as a rule, active = well fitted curve in the direction sought with a large enough effect; inconclusive = small, poorly fitted or top-dose-only effect, or another doubt; inactive = no such curve, though single readings can be large; an effect the other way counts as inactive or inconclusive.

SMILES | IL2 activator | BRCA1 expr up | RXFP1 antag | NPSR antag | Giardia killer | RXFP1 agonist
CCc1ccc(C2=NN(c3ccc(S(N)(=O)=O)cc3)C(c3ccc(F)cc3)C2)cc1 (configuration not stated) | - | - | . | 10µM | - | -
CN(C)c1ccc(Cc2cc3c(O)ccc(O)c3cc(Cc3ccc(N(C)C)cc3)c2=O)cc1 | - | - | -107 | . | - | .
O=C(Nc1ccc2[nH]ccc2c1)c1cccs1 | - | 3.16µM | . | - | ? | -
Cc1nc2n(c(=O)c1CCN1CCC(c3noc4cc(F)ccc34)CC1)CCC[C@@H]2O | . | - | . | . | . | .
CN1OC[C@@H]2CN[C@H](c3ccc(-c4cccc(F)c4)cc3)C[C@@H]21 | - | 11.2µM | - | . | . | .
COc1ccc(C(=S)N2CCC(C(N)=O)CC2)cc1Br | - | - | - | - | - | -
CN(C)c1ccc(-c2ccc3ccccc3n2)cc1 | . | - | . | . | . | .
CNCCN(C)c1nc(-c2cccs2)nc2ccccc12 | . | - | . | . | - | .
CCOc1c(O)ccc(/C=C2\SC(=S)NC2=O)c1[N+](=O)[O-] | - | 11.2µM | - | - | - | -
Cc1cc(C)cc(OCCn2nnc3ccccc32)c1 | - | 11µM | - | . | - | -
COc1cccc(NC(=O)c2ccc(CN3CCOCC3)cc2)c1 | - | 11µM | - | - | - | -
Cn1c(/C(C#N)=C(\O)c2ccc([N+](=O)[O-])s2)nc2ccccc21 | - | - | - | . | -86 | -
CCCCOC(=O)c1ccc(NC(=O)/C(C#N)=C/c2ccc(-c3ccccc3)o2)cc1 | . | . | - | . | . | -
CSc1ccc(C2C(C(=O)c3ccco3)=C(O)C(=O)N2c2nnc(SC)s2)cc1 (configuration not stated) | - | - | - | . | - | 16µM
CCOC(=O)N1CCC(n2c(=O)[nH]c3cc(Cl)ccc32)CC1 | . | . | - | . | . | .
O=C(NC1CCCCC1)C1COc2ccccc2O1 (configuration not stated) | - | - | - | . | - | -
CCOc1ccc(Cc2nc(N)nc(N)n2)cc1 | - | - | - | - | - | -
CC(C)CCOCc1nc2sc3c(c2c(=O)[nH]1)CCC(C)C3 (configuration not stated) | - | 13µM | - | - | - | -
O=C(Nc1nc2ccccc2s1)c1c(F)cccc1Cl | - | 10µM | - | . | - | -
OCCN=c1cc(-c2ccccc2)oc2ccc(Cl)cc12 | - | - | - | - | - | -
O=C(/C=C/c1ccc2ccccc2c1)c1ccoc1 | - | 12.6µM | - | - | - | -
Fc1cccc(CNc2ncnc3ccc(-c4ccccc4Cl)cc23)c1 | . | . | . | . | . | -
CCc1nc2ccc(C(=O)NCc3cc(OC)ccc3OC)cc2nc1CC | . | . | - | . | . | -
COc1cc2c(N3CCN(C(=O)Nc4ccc(OC(C)C)cc4)CC3)ncnc2cc1OCCCN1CCCCC1 | . | . | - | . | . | .
Cc1ccc(C(=O)Nc2nc(-c3ccccn3)cs2)s1 | - | - | - | . | - | -
SMILES | IL2 activator | BRCA1 expr up | RXFP1 antag | NPSR antag | Giardia killer | RXFP1 agonist
O=C(Cn1ccsc1=NC(=O)C(F)(F)F)c1ccccc1 | - | 7.9µM | - | - | - | -
C/C(=N\NC(=O)c1ccco1)c1ccc(-c2ccccc2)cc1 | - | 8.9µM | - | . | - | -
Cc1nc(SCc2ccc([N+](=O)[O-])cc2)n[nH]1 | - | ? | -72.5 | . | - | -
CCc1nc2c(OCc3cccc(Cl)c3)cccn2c1N(C)C(C)=O | 54.6 | - | . | . | . | .
Cc1cccc(CSc2cn(CC(=O)N3CCCCCC3)c3ccccc23)c1 | . | . | - | . | . | -
Cc1cc(C(=O)N/N=C/c2ccc([N+](=O)[O-])s2)c2ccccc2n1 | - | - | - | . | -95.2 | -
COc1ccc(-c2nnc(N)s2)cc1 | - | - | - | - | - | -
COc1cc(C#Cc2ccc3cc(CCO)oc(=O)c3c2)cc(OC)c1 | - | 7.1µM | . | . | - | .
CC1CCN(C(=O)c2cc3c(ccc4ccccc43)o2)CC1 | - | - | -60.2 | . | - | -
Cc1ccnn1CC(=O)N/N=C/c1cccs1 | - | - | - | - | - | -
CCc1ccc2c(c1)c(=O)c(C(=O)c1ccc(C)cc1)cn2CC(=O)Nc1ccc2c(c1)OCCO2 | . | - | . | . | . | -
O=C(C1CC(c2ccccc2O)=NO1)N1CCCCC1 (configuration not stated) | - | 10µM | - | - | - | -
O=c1c(/C=C(\O)c2ccccc2)nc2ccccc2n1-c1ccccc1 | 88.8 | - | - | - | - | -
Cn1c(/C=C/c2ccccc2)nc2ccccc2c1=O | - | - | - | . | - | -
Cc1ccn2c(c1)nc(=O)c1cc(S(=O)(=O)N3CCCCC3)ccc12 | - | - | - | . | - | -
CCc1ccc(CNC(=O)CSCc2cnn(-c3ccccc3)c2-n2cccc2)cc1 | . | . | - | . | . | -
O=c1[nH]cc(CCc2ccccc2)c2ncncc12 | . | - | . | . | - | .
Cc1cccc(NC(=O)Cn2nnc3ccccc32)c1 | - | 13µM | - | - | - | -
CCCNC(=O)c1ccc(Cn2c(=O)c3cccn3c3cccnc32)cc1 | . | . | - | . | . | -
CC(=O)c1sc(Nc2nc3cc4c(cc3s2)OCO4)nc1C | - | - | - | - | - | -
O=C1S/C(=C\c2cccs2)C(=O)N1c1ccc(O)cc1 | - | 11.2µM | - | . | - | -
O=C1CCN(C(=O)c2cccs2)c2ccccc21 | - | - | - | - | - | -
O=C(O)CCCN1C(=O)/C(=C/C=C/c2ccco2)SC1=S | - | - | - | - | - | -
O=C(O)c1cnn(-c2nc(-c3ccc(Cl)cc3)cs2)c1C(F)(F)F | - | 4.47µM | - | . | - | -
Cc1nc(NC(=O)c2oc3ccccc3c2C)sc1C(=O)N(C)C | - | 13µM | - | - | - | -
SMILES | IL2 activator | BRCA1 expr up | RXFP1 antag | NPSR antag | Giardia killer | RXFP1 agonist
Cc1ccc2c(c1)CCCN2C(=O)c1cnn2c1NC(=C1CC1)C=C2C(F)F | . | - | . | . | . | .
COc1cccc(-c2ccnc3c(-c4ccccc4)c(C)nn23)c1 | . | 11.2µM | . | . | . | -
O=C(C[n+]1cccc(Cl)c1)c1ccc(F)cc1 | . | - | . | . | . | .
Fc1cccc(CNc2ncnc3ccc(-c4cccnc4)cc23)c1 | . | . | . | . | . | -
CC1CCCCN1CCCOC(=O)c1ccc(OC2CCCCC2)cc1 (configuration not stated) | . | . | - | . | . | .
CCCCN(CCCC)c1ncnc2nc[nH]c12 | - | - | - | - | - | -

Source: PubChem BioAssay (National Center for Advancing Translational Sciences (NCATS))
